Where “and” joins values, the source holds several entries; their conditions need not be identical. Equal entries are not always repeated. Out of some 5,500 compounds screened, about 2,000 (36%) were called active. Another 18% or so got no clear call; they are omitted. Cut-off read from the data, not from the text of the source: active = normalized growth mostly below about 0.91 (no sharp cut-off); inconclusive = no clear call, values can overlap the other calls; inactive = mostly above about 0.92. Some of the results follow.
Assay: chemical genetic growth profiling, strain panel (AID 1159580);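 note: tested at 20 µM; growth read once vehicle control cultures reached saturation at 30 °C; 1 = growth at the plate median or of vehicle wells; lower values mean less growth of the strain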
Conditions: S. cerevisiae deletion strains, growth OD

Measured: normalized growth

Cc1cn([C@H]2C[C@H](N=[N+]=[N-])[C@@H](CO)O2)c(=O)[nH]c1=O
inactive: locus YAL013W, strain DEP1, hits give low values 1.01 | locus YAL021C, strain ccr4, hits give low values 0.993 | locus YAL026C, strain drs2, hits give low values 0.995 | locus YAL030W, strain snc1, hits give low values 1 | locus YBL061C, strain skt5, hits give low values 1 | locus YBR009C, strain hhf1, hits give low values 1.02 | locus YBR021W, strain FUR4, hits give low values 0.998 | locus YBR023C, strain chs3, hits give low values 1 | locus YBR171W, strain sec66, hits give low values 0.996 | locus YBR229C, strain ROT2, hits give low values 1.01 | locus YBR231C, strain swc5, hits give low values 1 | locus YBR279W, strain paf1, hits give low values 0.979 | locus YCL011C, strain gbp2, hits give low values 1.02 | locus YCL016C, strain dcc1, hits give low values 0.965 | locus YCL029C, strain bik1, hits give low values 1.01 | locus YCL069W, strain vba3, hits give low values 0.99 | locus YCR088W, strain abp1, hits give low values 0.995 | locus YDL005C, strain med2, hits give low values 1 | locus YDL035C, strain GPR1, hits give low values 1.01 | locus YDL040C, strain nat1, hits give low values 0.994 | locus YDL074C, strain BRE1, hits give low values 1.02 | locus YDL101C, strain DUN1, hits give low values 1.01 | locus YDL134C, strain PPH21, hits give low values 1 | locus YDL185W, strain tfp1, hits give low values 1.01 | locus YDL192W, strain arf1, hits give low values 1.01 | locus YDR001C, strain nth1, hits give low values 0.994 | locus YDR069C, strain doa4, hits give low values 1.01 | locus YDR101C, strain arx1, hits give low values 1.02 | locus YDR137W, strain rgp1, hits give low values 0.966 | locus YDR150W, strain NUM1, hits give low values 1 | locus YDR159W, strain sac3, hits give low values 0.971 | locus YDR162C, strain NBP2, hits give low values 1 | locus YDR195W, strain ref2 0.983 | locus YDR297W, strain sur2, hits give low values 1.02 | locus YDR318W, strain mcm21, hits give low values 1 | locus YDR334W, strain swr1, hits give low values 1.01 | locus YDR335W, strain msn5, hits give low values 0.984 | locus YDR388W, hits give low values 1 | locus YDR392W, strain spt3, hits give low values 0.924 | locus YDR502C, strain sam2, hits give low values 1.02 | locus YEL003W, strain gim4, hits give low values 1.01 | locus YEL037C, strain rad23, hits give low values 1 | locus YEL061C, strain CIN8 (second series), hits give low values 0.999 | locus YEL061C, strain CIN8, hits give low values 1 | locus YER015W, strain faa2, hits give low values 0.997 | locus YER016W, strain bim1, hits give low values 0.991 | locus YER110C, hits give low values 1.02 | locus YER111C, strain swi4, hits give low values 0.976 | locus YER155C, strain BEM2 (second series), hits give low values 1 | locus YER155C, strain BEM2, hits give low values 0.988 | locus YER167W, strain BCK2, hits give low values 0.998 | locus YFR010W, strain ubp6, hits give low values 1.01 | locus YGL078C, strain dbp3, hits give low values 1.01 | locus YGL086W, strain mad1, hits give low values 1 | locus YGL167C, strain pmr1, hits give low values 1 | locus YGL173C, strain kem1, hits give low values 1.01 | locus YGL227W, strain vid30, hits give low values 0.996 | locus YGL240W, strain doc1, hits give low values 1 | locus YGL248W, strain PDE1, hits give low values 1.01 | locus YGL253W, strain hxk2, hits give low values 0.981 | locus YGR078C, strain PAC10, hits give low values 1.01 | locus YGR135W, strain pre9, hits give low values 1.01 | locus YGR229C, strain SMI1, hits give low values 1.01 | locus YGR252W, strain gcn5, hits give low values 1.05 | locus YHR013C, strain ard1, hits give low values 0.969 | locus YHR027C, strain rpn1, hits give low values 1.03 | locus YHR030C, strain SLT2, hits give low values 1 and 0.984 | locus YHR079C, strain IRE1 (second series), hits give low values 0.998 | locus YHR079C, strain IRE1, hits give low values 0.966 | locus YHR094C, strain hxt1, hits give low values 1.01 | locus YHR129C, strain ARP1, hits give low values 1 | locus YHR142W, strain chs7, hits give low values 0.972 | locus YHR200W, strain rpn10, hits give low values 1.01 | locus YIL066C, strain RNR3, hits give low values 1.01 | locus YIL073C, strain SPO22, hits give low values 1.05 | locus YIL125W, strain kgd1, hits give low values 1.01 | locus YIR030C, strain dcg1, hits give low values 1 | locus YJL092W, strain hpr5, hits give low values 1.01 | locus YJL095W, strain BCK1 (second series), hits give low values 1.01 | locus YJL095W, strain BCK1, hits give low values 1.01 and 0.973 | locus YJL115W, strain asf1, hits give low values 1 | locus YJL129C, strain trk1, hits give low values 0.948 | locus YJL134W, strain LCB3, hits give low values 0.999 | locus YJL154C, strain vps35, hits give low values 0.998 | locus YJL164C, strain tpk1, hits give low values 0.981 | locus YJL166W, strain qcr8, hits give low values 1.03 | locus YJL168C, strain set2, hits give low values 0.999 | locus YJL187C, strain SWE1 (second series), hits give low values 1.01 | locus YJL187C, strain SWE1, hits give low values 1.01 | locus YJR043C, strain POL32, hits give low values 1.02

From PubChem BioAssay AID1159580 (chemical genetic matrix, 2015)
